Compounds without any hit were thinned out: in the full panel of roughly 79,000, 15% have a hit. Unmarked numbers belong to inactive results. Calls of active or inactive are those of the source. Rule as the data show it: active = growth inhibition above about 70%; inactive = the rest.
Experiments:
[1] = NCI Yeast Anticancer Drug Screen. Data for the rad50 strain (AID 155);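 also: 0% = growth of vehicle-only cultures of the same strain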; settings: S. cerevisiae rad50 strain growth inhibition; at 50.0 µM; hits give high values
Procedure, shortened: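 Relative growth inhibition (compound vs vehicle) was measured in yeast with a defined repair-gene alteration.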

[2] = NCI Yeast Anticancer Drug Screen. Data for the mec2-1 strain (AID 157); settings: S. cerevisiae mec2-1 strain, at 50.0 µM, hits give high values
Procedure, shortened: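 mec2-1 yeast strain, carrying an alteration in DNA damage repair or cell cycle control, was exposed to compounds; growth inhibition was measured relative to vehicle-treated controls.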

[3] = NCI Yeast Anticancer Drug Screen. Data for the sgs1 mgt1 strain (AID 161);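 also: 0% = growth of cultures given vehicle only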; settings: S. cerevisiae sgs1 mgt1 strain, at 50.0 µM, hits give high values
Procedure, shortened: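 Yeast cells carrying a defined DNA-repair defect were exposed to test compounds. Growth inhibition was measured relative to vehicle-treated controls.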

[4] = NCI Yeast Anticancer Drug Screen. Data for the cln2 rad14 strain (AID 165);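 also: 0% = growth equal to vehicle treated cultures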; settings: S. cerevisiae cln2 rad14 strain, at 50.0 µM, hits give high values
Procedure, shortened: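 Yeast carrying cln2 and rad14 alterations (cell cycle control and DNA damage repair) were exposed to compounds. Growth inhibition was measured against vehicle-treated controls.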

[5] = NCI Yeast Anticancer Drug Screen. Data for the bub3 strain (AID 167); settings: S. cerevisiae bub3 mutant strain, at 50.0 µM, hits give high values
Procedure, shortened: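 Screening used yeast with an engineered genetic alteration affecting cell cycle control. Compound-exposed cultures were compared with vehicle cultures, and reduced growth was taken as inhibition.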

[6] = NCI Yeast Anticancer Drug Screen. Data for the mlh1 rad18 strain (AID 175); settings: S. cerevisiae mlh1 rad18 strain growth inhibition; at 50.0 µM; hits give high values
Procedure, shortened: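 Growth inhibition of the yeast strain was measured after compound exposure and expressed relative to vehicle-treated controls. The strain carries defined defects in DNA damage repair.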

Compound | growth inhibition [1] | growth inhibition [2] | growth inhibition [3] | growth inhibition [4] | growth inhibition [5] | growth inhibition [6]
CCCCN(CC)CCNc1cc(C)nc(/N=C(\N)Nc2ccc(Cl)c(Cl)c2)n1 | 95.8% (active) | 85% (active) | 96.3% (active) | 29.1% | 76.5% (active) | 92.5% (active)
OCc1sccc1-n1cccc1 | -19.4% | -47.5% | -16.6% | 5.75% | -48.5% | -28.6%
C=CC(C)(C)[C@@]12CC3C(=O)N[C@@H](Cc4ccccc4)C(=O)N3[C@@H]1N(C(C)=O)c1ccccc12 (some centres undefined) | 73.2% (active) | 12.2% | 16.7% | 50.5% | 45.6% | 53.1%
C/C(=N\NC(=O)C1CCCO1)c1cccc2ccccc12 (centres undefined) | 3.1% | 11.5% | 5.55% | 17% | 3.9% | 3.55%
Nc1ccc2c(c1)C1C(C3C2C2(Cl)C(Cl)=C(Cl)C3(Cl)C2(Cl)Cl)C2(Cl)C(Cl)=C(Cl)C1(Cl)C2(Cl)Cl (centres undefined) | 33.6% | 24.9% | 21.9% | 24.1% | 50.1% | 39.5%
CCN(CC)C(N)=Nc1cc2ccccc2c2ccccc12 | -16.5% | -22.8% | -16.9% | -45.5% | 8.55% | 5.25%
O=C(O)c1cc(O)[nH]c(=O)c1 | -12% | -105% | -22.6% | -48.5% | -26% | -16.2%
CN(C)c1ccc2c(c1)c1cc(N(C)C)ccc1n2Cc1ccccc1 | -2.05% | -19.6% | 12.2% | -30.4% | 1.95% | -10.2%
O=C(c1ccc(O)cc1)C1N=NCC1c1ccccc1 (centres undefined) | -15.8% | -9.8% | -11.8% | -17.8% | 56.8% | 13.8%
CCCCCCCCCCCCCCCCCCNc1ccccc1 | -6.15% | 9.15% | 12.2% | -29.8% | 1.15% | 16.2%
CCOC(=O)C1(C(F)(F)F)N=C(CC)OC(N2CCOCC2)=N1 (centres undefined) | -23.9% | -12.6% | -18.7% | 10.1% | -16% | -27.1%
CC(=O)NNc1nc(C)c(C(=O)NNC(=O)C(=O)Nc2ccc(C)c(C)c2)s1 | 8.7% | -1.2% | -6.05% | 4.8% | 20.9% | -1.45%
C/C(=N\O)C1(C)CC=CCC1C(=O)O (centres undefined) | -4.8% | 4.5% | 2.8% | 19.2% | -11.3% | 1.4%
O=Cc1cc(C(=O)c2ccccn2)c2cc(Cl)cc(Cl)c2n1 | 8.05% | 5.9% | 5.8% | -13.8% | -4.3% | 11.6%
CC1(C)S[C@@H]2[C@H](NC(=O)C3(N)CCCCC3)C(=O)N2[C@H]1C(=O)O | -11.8% | -29.1% | 7.85% | -5.65% | -59.6% | -11.8%
CCOc1cc([N+](=O)[O-])c(OCC)cc1Cl | -24.6% | -53.5% | -19.9% | 11% | -17.6% | -29.6%
O=C1OC(c2ccccc2)C=C1Nc1ccccc1 (centres undefined) | 9.55% | 12.4% | -3.05% | -12.1% | 17% | 9.4%

Compound | growth inhibition [1] | growth inhibition [2] | growth inhibition [3] | growth inhibition [4] | growth inhibition [5] | growth inhibition [6]
Cc1ccc2c(c1)-c1c3c(nn1C)-c1ccccc1SC3O2 (centres undefined) | -0.35% | -7.75% | -13.1% | -3.6% | -5.75% | 9.15%
CC(=O)c1ccc(C2CCC[C@H]2c2ccc(C(C)=O)cc2)cc1 (some centres undefined) | 4.15% | -1.55% | 1.75% | -40.2% | 9.3% | -16.4%
OC1C(OCc2ccccc2)OC(COCc2ccccc2)C(OC2OC(COCc3ccccc3)C(OCc3ccccc3)C(OCc3ccccc3)C2OCc2ccccc2)C1OCc1ccccc1 (centres undefined) | -2.1% | -9.85% | -13.8% | -8.65% | -3.3% | -3.6%
Nc1cccc2c(=O)[nH][nH]c(=O)c12 | 16.6% | -3.1% | 23.9% | 9.95% | 14.8% | 22.1%
CCN(CC)Cc1cc(N=Nc2ccc3c(c2)c2ccccc2n3CC)c2ccccc2c1O | 20% | 10.9% | 11.2% | 12.6% | -5.5% | 2.25%
CC1(C)C(=O)N(c2ccccc2)C1c1ccccc1 (centres undefined) | -6.2% | -5.4% | -1.5% | -40.5% | 12.1% | -5.7%
N#CC12CCC(CC1)CC2Cl (centres undefined) | -15.7% | 8.45% | 0.95% | 4.4% | 1.5% | -12.7%
O=C1C=C(Nc2nc(O)cc(=O)[nH]2)c2ccccc2C1=O | 0.75% | 2.2% | 1.15% | -38.5% | -0.4% | 13.5%
COc1ccc(C(=O)C(C(=O)C(=O)Nc2ccc(Cl)c(Cl)c2)c2ccc(OC)cc2)cc1 (centres undefined) | -0.6% | 11.2% | -34.4% | 38.1% | 8.95% | -17.3%
Nc1ccc2[nH]c(=S)sc2c1 | 11.2% | 16.4% | -7.2% | -1.6% | -0.65% | 3.35%
CCCCNC(=O)Nc1cc(C)ccc1C | -0.4% | 1.95% | -0.7% | -9.75% | 8.2% | 2.1%
Oc1c2c(c3cccc4cccc1c43)=Nc1ccccc1S2 | 0.25% | 3.2% | 6.4% | -23.6% | 3.3% | 7.1%
CN1C/C(=C\c2ccccc2)C2=NN(C(N)=S)[C@H](c3ccccc3)[C@@H]2C1 | 3.5% | -18.1% | -5.85% | 10.9% | -19.8% | -16.9%
Cc1ccc(S(=O)(=O)SC(SCC(=O)c2ccc(Br)cc2)C(=O)c2ccc(Br)cc2)cc1 (centres undefined) | 26.6% | -10.4% | 33.5% | 19.9% | -0.15% | 13.2%
C1=Nc2ccccc2/C1=C/c1cccs1 | 35.5% | 37% | 12.1% | -47.4% | 13% | 48.8%
O=NC1C2CCC(C2)C1N=O.[Co].[c-]1[c-][c-][cH-][c-]1 (centres undefined) | 9.4% | 6.45% | 4.7% | 20.4% | 13.6% | 27.9%
O=C(c1ccccc1)n1c2ccccc2c2ccccc21 | 9.55% | -3.3% | 17.6% | -1% | 26.2% | 26.2%

Source: PubChem BioAssay (NCI)
